Reference: PubChem BioAssay (NCI)
Values joined by “and” are separate entries in the source; they are usually repeats but may differ in a detail not shown here. Equal entries are not always repeated. About 83,000 compounds went through this panel and 20% of them were active in at least one assay; those are over-represented in the sample as a whole.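 For each line, cells grew in 96-well plates with the test compound present at a single concentration for 48 hours.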 Active and inactive are the calls of the source. The calls were made as follows: active = growth percent below 10; inactive = the rest.

Tests used:
Assay in all cases: NCI-60 one-dose screen, 48 h (100 = growth as untreated, 0 = no growth, -100 = all killed)
Conditions in all cases: 10 µM unless noted
[1] = system: DU-145 prostate
[2] = system: K-562 leukemia
[3] = system: MALME-3M melanoma
[4] = system: MDA-MB-231 breast
[5] = system: RXF 393 renal
[6] = system: SF-268 CNS
[7] = system: SF-295 CNS
[8] = system: SF-539 CNS
[9] = system: UACC-257 melanoma
[10] = system: M14 melanoma

Measured: growth

CCc1c2c(nc3ccc(OCc4ccc(B5OC(C)(C)C(C)(C)O5)cc4)cc13)-c1cc3c(c(=O)n1C2)COC(=O)[C@]3(O)CC
inactive: [2] 19.8% | [4] 34.2%
active: [1] 3.05% | [3] -6.1% | [5] -25.7% | [6] 5.96% | [7] 5.44% | [8] -35.6% | [9] -9.18% | [10] 2.91%

CN(C)CCCn1c2c(c3ccc(N4CCNCC4)cc3c1=O)C(=O)c1ccccc1-2
active: [1] -30.1% | [2] -28.5% | [4] -49.7% | [5] -78.8% | [6] -24.8% | [7] -5.76%
inactive: [3] 21% | [8] 52.7% | [9] 37.3% | [10] 19.4%

Cc1nonc1-c1ccc2c(c1)OCO2
inactive: [1] 94.4% and 109% | [2] 101% | [3] 116% and 142% | [4] 96.8% and 110% | [5] 96.8% and 99.4% | [6] 89.9% and 95% | [7] 91.4% and 101% | [8] 111% and 95.7% | [9] 104% and 111% | [10] 110% and 108%

CC12OC(CC(O)C1O)n1c3ccccc3c3c4c(c5c6ccccc6n2c5c31)C(=O)N(CCN1CCOCC1)C4=O (stereo not given)
inactive: [4] 44.2% | [6] 17.9% | [9] 14.7%
active: [1] 3.22% | [2] 7.56% | [3] -18% | [5] -6.91% | [7] -14.5% | [8] 6.03% | [10] -3.54%

CC1(Cc2ccccc2)CC2=C(C(=O)O1)C(c1ccccc1)NC(=O)N2 (stereo not given)
inactive: [1] 111% | [2] 78.4% | [3] 104% | [4] 103% | [5] 108% | [6] 110% | [7] 104% | [8] 94.5% | [9] 101% | [10] 98%

COc1ccc(Oc2nc(Nc3ccc(N4CCOCC4)cc3)ncc2NC(=O)c2cc(OC)cc(OC)c2)cc1
inactive: [1] 98.7% | [2] 58.3% | [3] 108% | [4] 85.2% | [5] 52.3% | [6] 90% | [7] 94% | [8] 87.2% | [9] 99% | [10] 91.4%

CN(Cc1ccccc1)c1nc(Cl)c(C2CC(c3ccc(F)cc3)=NN2C=O)s1 (stereo not given)
inactive: [1] 104% | [2] 77.9% | [3] 105% | [4] 97% | [5] 92.9% | [6] 91.2% | [7] 92.2% | [8] 107% | [9] 103% | [10] 92.8%

CCCO/N=C/c1ccccn1
inactive: [1] 102% and 111% | [2] 99.5% and 103% | [3] 110% and 105% | [4] 103% and 111% | [5] 112% and 122% | [6] 96.4% and 104% | [7] 131% and 95.3% | [8] 110% and 95% | [9] 102% and 96.8% | [10] 105% and 103%

Cn1cc(-c2csc(-c3cn(CCOC(N)=O)c4ccccc34)n2)c2cccnc21
inactive: [1] 103% | [2] 27.3% | [3] 66.4% | [4] 80.4% | [5] 91.4% | [6] 95.8% | [7] 86.2% | [8] 92.7% | [9] 88% | [10] 71.1%

Nc1c(C(=O)Nc2ccncc2)sc2nc3c(cc12)CCCCCCCC3
active: [1] -75.5% | [2] -52% | [3] -84.6% | [4] -72.7% | [5] -80.6% | [6] -62.4% | [7] -77% | [8] -91.7% | [9] -75.7% | [10] -80.1%

O=C(CCN1CCOCC1)Nc1cccc(-n2cc(-c3ccncc3)c(-c3ccc(Cl)c(O)c3)n2)c1
active: [7] 6.52% | [8] -19.7% | [10] 5.06%
inactive: [1] 13% | [2] 20.2% | [3] 66.3% | [4] 55.4% | [5] 22.2% | [6] 37% | [9] 66.2%

Cc1ccc(S(=O)(=O)OC[C@@]2(C)CC[C@]3(C)CC[C@]4(C)C(=CC[C@@H]5[C@@]6(C)CCCNC(C)(C)[C@@H]6CC[C@]54C)[C@@H]3C2)cc1
active: [1] -90.7% | [2] -39.5% | [3] -75.8% | [4] -85.7% | [5] -85.9% | [6] -55.2% | [8] -93.2% | [9] -58.7% | [10] -68.5%
inactive: [7] 85.6%

COc1cc(/C=C/C(=O)c2ccc(NC(=O)CSc3nnc(-c4cc(-c5ccccc5)nc5ccccc45)n3-c3ccccc3)cc2)cc(OC)c1OC
inactive: [1] 83.7% | [2] 49.7% | [3] 94.6% | [4] 64.2% | [5] 94.1% | [6] 90.8% | [7] 96.6% | [8] 88.3% | [9] 109% | [10] 94.5%

O=[N+]([O-])c1cc(C(F)(F)F)ccc1Sc1ccc(C(F)(F)F)cc1[N+](=O)[O-]
inactive: [1] 64.4% | [3] 61.9% | [4] 72.4% | [5] 93.1% | [6] 63% | [7] 106% | [8] 61.1% | [9] 76.3% | [10] 49%
active: [2] 8.04%

COc1ccc(/C=N/NC(=O)CN2CCN(c3cc4c(cc3F)c(=O)c(C(=O)O)cn4C3CC3)CC2)cc1O
inactive: [1] 102% | [2] 86.2% | [3] 109% | [4] 92.8% | [5] 103% | [6] 87.7% | [7] 104% | [8] 101% | [9] 89.5% | [10] 101%

COc1cc(/C=N/NC(=O)CCN2c3ccccc3Sc3ccccc32)cc(OC)c1OC
inactive: [1] 97.4% | [2] 61.7% | [3] 93.3% | [4] 68.5% | [5] 85.8% | [6] 93.8% | [7] 74.3% | [8] 85.6% | [9] 92.7% | [10] 79.3%

C[C@@H]1CC[C@@H]2[C@@H]1[C@H](OC(=O)/C=C/c1ccccc1)[C@]1(c3ccccc3)C[C@@H](NC(=O)CO)[C@@]2(C)O1
inactive: [1] 107% | [2] 84.4% | [3] 98.6% | [4] 96.9% | [5] 83.2% | [6] 93.6% | [7] 93.8% | [8] 97.9% | [9] 93% | [10] 105%

COc1ccc(N2CCN(S(=O)(=O)c3oc(-c4ccccc4)nc3C#N)CC2)cc1
inactive: [1] 104% | [2] 15.3% | [3] 69.6% | [4] 77.2% | [5] 66.4% | [6] 102% | [7] 104% | [8] 68.2% | [9] 88% | [10] 47.4%

ON=C1CCCCCCCC1
inactive: [1] 107% and 103% | [2] 88.5% and 108% | [3] 100% and 98.6% | [4] 107% and 123% | [5] 112% | [6] 99.8% and 96.9% | [7] 105% and 103% | [8] 92.1% and 102% | [9] 104% and 107% | [10] 102% and 101%

COc1ccc(C(c2cc(OC)c(OC)c(OC)c2)n2ccnc2)cc1O (stereo not given)
active: [2] 8% | [5] -5.38% | [7] -3.02% | [8] 9.52% | [10] 0.908%
inactive: [1] 12.9% | [3] 66.6% | [4] 34.8% | [6] 39.6% | [9] 37.8%

N=c1ccccn1CCO
inactive: [1] 125% | [2] 108% | [3] 111% | [4] 95% | [5] 114% | [6] 110% | [7] 124% | [8] 107% | [9] 105% | [10] 102%

CCCCCCCCCCCCCCCC[N+](C)(C)CCN(Cc1ccc(OC)cc1)c1ncccn1
-82.5% (active) and 47.1% (inactive): [4]
-91.3% (active) and 71.2% (inactive): [8]
active: [5] -58.4% and -49.8% | [7] -90.6% | [10] -62.6% and -17.7%
inactive: [2] 35.5% | [9] 25.2% and 28.7%
-100% (active) and 69.4% (inactive): [1]
-70.3% (active) and 43.8% (inactive): [3]
-92.9% (active) and 38% (inactive): [6]

CCCCCCCCN(CCCCCCCC)CC(O)c1cc(Cl)ccc1OC (stereo not given)
inactive: [1] 81.8% | [2] 50.1% | [3] 99.5% | [4] 51.6% | [5] 51.9% | [6] 84.4% | [7] 76.9% | [8] 77.8% | [9] 90.4% | [10] 84.9%

O=C(CN1C(=O)S/C(=C\C(Cl)=C\c2ccccc2)C1=O)NCCCn1ccnc1
active: [2] 5.22% | [5] -25.9%
inactive: [1] 31.5% | [3] 25.4% | [4] 21.5% | [6] 86.7% | [7] 79.8% | [8] 15.2% | [9] 75.1% | [10] 21.3%
